Results filed as inconclusive are left out. The source made the active and inactive calls. Unless noted, calls follow the shape of the dose curve; as a rule, active = well fitted curve in the direction sought with a large enough effect; inconclusive = small, poorly fitted or top-dose-only effect, or another doubt; inactive = no such curve, though single readings can be large; an effect the other way counts as inactive or inconclusive.
Legend:
[1] = target: Nuclear receptor subfamily 1 group I member 3 (Homo sapiens) (UniProt Q14994); experiment: Primary qHTS for antagonist of constitutive androstane receptor (CAR) against the NCATS DSHEA and TCM libraries (AID 1794836)
Outline: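 HepG2 cells stably carrying hCAR and a CYP2B6 luciferase reporter (2,500 cells/well) attached for 5 h, then received compounds with 48 uM CITCO for 24 h at 37C. ONE-Glo luminescence read antagonism; CellTiter-Fluor (405/540 nm) gave viability.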

CRL-7250 = normal cell line; experiment: qHTS assay to identify novel small-molecules to repurpose for Merkel cell carcinoma treatment (AID 1296009); details: MCC and control cell lines, CellTiter-Glo viability, 72 h; series mostly up to 92 µM; also: nearly all actives have a fitted effect of over 60% in size
Outline: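 Cells exposed to NPC (8-point) and MIPE (11-point) compound dilutions for 72 hr at 37 degree celsius; viability read by CellTiter-Glo luminescence, normalized to no-cell and DMSO in-plate controls.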

[2] = Cytotoxicity counterscreen for inhibitors of SARS-CoV-2 cell entry (AID 1645845; calls by dose curve; also: nearly all actives have a fitted effect of over 50% in size)
Outline: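 Expi293F/hACE2 cells seeded overnight; cpd pin-transferred in DMSO, 1 h preincubation, + media, 48 h 37 C 5% CO2; ATPLite 1step luminescence; normalized to cells and no cells.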

[3] = Primary qHTS to identify inhibitors of SARS-CoV-2 cell entry (AID 1645846; calls by dose curve; also: nearly all actives have a fitted effect of over 45% in size); details: activity change, negative = inhibition: at 57.1 µM (top of the series) unless noted
Outline: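 Inhibition of spike-mediated entry was scored in human ACE2-transfected Expi293F cells. Particles were MLV-pseudotyped with Wuhan-Hu-1 S carrying a 19-aa C-terminal deletion; signal was luciferase after two days, scaled between spike PP and fusion-protein-free PP.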

[4] = P-glycoprotein substrates identified in KB-8-5-11 adenocarcinoma cell line, qHTS therapeutic library screen (AID 1346987); also: potency is read from the fitted curve at half-maximal effect; nearly all actives have a fitted effect of over 65% in size
Outline: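 KB-8-5-11: colchicine-selected sub-line of KB-3-1 over-expressing P-gp; assay medium lacked colchicine. 72 h drug exposure at 37 degree C, CellTiter-Glo.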

[5] = system: Zika virus NS2B-NS3 protease (unlinked complex); experiment: Primary screen GU Rhodamine qHTS for Zika virus inhibitors: Unlinked NS2B-NS3 protease assay (AID 1347159); also: nearly all actives have a fitted effect of over 60% in size
Outline: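 Noncovalent NS2B hydrophilic domain/NS3 protease complex (25 nM final) in 10 mM Tris-HCl pH 8.0, 0.01% Tween 20, preincubated 15 min with compounds (up to 114 microM), then 1.5 microM Rhodamine110 substrate. Fluorescence change over 15 min fitted to 4-parameter Hill.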

[6] = system: Zika virus NS2B-NS3 protease (linked construct); experiment: Primary screen NINDS Rhodamine qHTS for Zika virus inhibitors (AID 1347160); also: nearly all actives have a fitted effect of over 55% in size
Outline: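 Purified NS2B-NS3 protease with the NS2B hydrophilic domain joined by a flexible linker (25 nM) in 10 mM Tris-HCl pH 8.0, 0.01% Tween 20, preincubated 15 min at RT with compound; Rhodamine110 peptide substrate 1.5 µM; fluorescence change over 15 min; 4-parameter Hill fit.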

[7] = target: Calcium and integrin-binding protein 1 (Homo sapiens) (UniProt Q99828); experiment: Primary qHTS for Identification of Calcium Integrin Binding Protein 1 (CIB1) Competitor (AID 1508620);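 also: GST tagged CIB1 binding a fluorescein labelled alphaIIb integrin peptide tracer; top concentration of the series differs between compounds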
Outline: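 Fluorescence polarization competition: CIB1-GST (1 uM final) preincubated with compound 15 min at room temperature, then FITC-labeled alphaIIb peptide (100 nM final) added for another 15 min. Polarization read at Ex 480/Em 540.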

[8] = target: Cytochrome P450 2D6 (Homo sapiens) (UniProt P10635); experiment: Cytochrome P450 family 2 subfamily D member 6 (CYP2D6) small molecule antagonists: luciferase biochemical (cell-free) qHTS assay (AID 1645840; active = well fitted curve in the direction sought with a large enough effect in the repeat runs; an effect the other way counts as inactive or inconclusive; also: potency is read from the fitted curve at half-maximal effect; nearly all actives have a fitted effect of over 55% in size)
Outline: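 P450-Glo luminescent screen: recombinant CYP2D6 enzyme–proluciferin substrate mix preincubated with compound 10 min at room temperature, then NADPH regeneration added for 1 h at room temperature. Detection reagent added for 20 min; luciferin light read as relative luminescence units.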

[9] = target: Glutathione peroxidase 1 (Homo sapiens) (UniProt P07203); experiment: Primary qHTS Assay for Inhibitors of Recombinant Selenoprotein Glutathione Peroxidase 1 (GPX1) (AID 1845191); also: nearly all actives have a fitted effect of over 65% in size
Outline: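 Recombinant GPX1 (10 nM final) was preincubated with compound for 30 min at room temperature, then reacted with 1 mM GSH, 0.5 mM CHP, 0.5 mM NADPH and 100 nM glutathione reductase; NADPH fluorescence (340/450 nm) was read at 0 and 15 min.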

[10] = target: Phospholipid hydroperoxide glutathione peroxidase GPX4 (Homo sapiens) (UniProt P36969); experiment: Primary qHTS Assay for Inhibitors of Recombinant Selenoprotein Glutathione Peroxidase 4 (GPX4) (AID 1845192); also: nearly all actives have a fitted effect of over 65% in size
Outline: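 GR-coupled readout: 100 nM GR, 1 mM GSH, 0.5 mM NADPH; NADPH fluorescence (ex 340/em 450 nm) read at t=0 and after 15 min RT. GPX4 200 nM, preincubated 30 min with compound; substrate 0.5 mM CHP.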

[11] = target: Luciferin 4-monooxygenase (Photinus pyralis) (UniProt P08659); experiment: Primary firefly luciferase (FLuc) qHTS assay for identification of artifact compounds. (AID 1845220); details: outcome: dose series up to 54.1 µM unless noted; also: nearly all actives have a fitted effect of over 60% in size
Outline: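 In this counter-screen for luciferase artifacts, test compounds met substrate (10 uM each luciferin and ATP) before 10 nM enzyme started the reaction. Light output was measured 5 min later.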

[12] = Primary fluorescence-based thiol-reactive (MSTI) qHTS assay for identification of artifact compounds. (AID 1845221);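 also: thiol-reactive compounds lower the probe fluorescence signal; nearly all actives have a fitted effect of over 65% in size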
Outline: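 First, 4 uM MSTI in 2% DMSO/PBS pH 7.4 was dispensed; next, compounds were added; then plates sat 1 h at room temperature without light. Finally, emission at 598 nm was recorded.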

[13] = system: Nanoluciferase (engineered Oplophorus gracilirostris luciferase); experiment: Primary Nanoluciferase (NLuc) qHTS assay for identification of artifact compounds. (AID 1845222);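 also: NLuc secreted into diluted conditioned medium of S16 cells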
Outline: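 Using secreted nanoluciferase in S16 culture medium (0.22 um filtered, 1:55 dilution), compounds were preincubated 15 min at RT. Signal was generated with Nano-Glo reagent (1:100) over 5 min.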

C33A = experiment: Primary qHTS to identify gynecologic anti-cancer compounds using libraries of approved drugs and bioactive compounds (AID 1345084); details: Gynecologic cancer cell panel viability, ATPlite luminescence, 48 h; series mostly up to 57.5 µM; also: nearly all actives have a fitted effect of over 55% in size
Outline: (§1)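 48 h compound exposure at 37 C, 5% CO2; five-point qHTS. ATPlite luminescence readout of cell ATP.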

CAOV3 = experiment: as above; details: Gynecologic cancer cell panel viability, ATPlite luminescence, 48 h; series mostly up to 57.5 µM
Outline: as §1

CASKI = experiment: as above; details: Gynecologic cancer cell panel viability, ATPlite luminescence, 48 h; series mostly up to 57.5 µM
Outline: as §1

Es-2 = experiment: as above; details: Gynecologic cancer cell panel viability, ATPlite luminescence, 48 h; series mostly up to 57.5 µM
Outline: as §1

HeLa = experiment: as above; details: Gynecologic cancer cell panel viability, ATPlite luminescence, 48 h; series mostly up to 57.5 µM
Outline: as §1

Hek293T = experiment: as above; details: Gynecologic cancer cell panel viability, ATPlite luminescence, 48 h, control line for the selectivity index; series mostly up to 57.5 µM
Outline: as §1

JEG-3 = experiment: as above; details: Gynecologic cancer cell panel viability, ATPlite luminescence, 48 h; series mostly up to 57.5 µM
Outline: as §1

OV90 = experiment: as above; details: Gynecologic cancer cell panel viability, ATPlite luminescence, 48 h; series mostly up to 57.5 µM
Outline: as §1

PA-1 = experiment: as above; details: Gynecologic cancer cell panel viability, ATPlite luminescence, 48 h; series mostly up to 57.5 µM
Outline: as §1

Tov-21-G = experiment: as above; details: Gynecologic cancer cell panel viability, ATPlite luminescence, 48 h; series mostly up to 57.5 µM
Outline: as §1

Tov112D = experiment: as above; details: Gynecologic cancer cell panel viability, ATPlite luminescence, 48 h; series mostly up to 57.5 µM
Outline: as §1

[14] = target: Cytochrome P450 2C9 (Homo sapiens) (UniProt P11712); experiment: Cytochrome P450 family 2 subfamily C member 9 (CYP2C9) small molecule antagonists: luciferase biochemical (cell-free) qHTS assay (AID 1645842; active = well fitted curve in the direction sought with a large enough effect in the repeat runs; an effect the other way counts as inactive or inconclusive; also: potency is read from the fitted curve at half-maximal effect; nearly all actives have a fitted effect of over 55% in size)
Outline: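 Luminescence, after 20 min with luciferin detection reagent, reflected CYP2C9 turnover during a 1 h NADPH-driven reaction at 37C. Enzyme-substrate mix contained 0.4% bovine serum albumin and was preincubated with compound 10 min at room temperature.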

[15] = Primary qHTS for inhibitors of nuclear receptor binding SET domain protein 2 (NSD2) in an isogenic RCH-ACV NSD2 p.E1099K mutant (9B) (AID 1645876); also: potency is read from the fitted curve at half-maximal effect; nearly all actives have a fitted effect of over 70% in size
[16] = Primary qHTS for inhibitors of nuclear receptor binding SET domain protein 2 (NSD2) in an RCH-ACV wild type WT cells (2C) (AID 1645877); also: potency is read from the fitted curve at half-maximal effect; nearly all actives have a fitted effect of over 70% in size
[17] = Primary redox qHTS assay for identification of artifact compounds. (AID 1845223)
Outline: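 Amplex Red (25 uM) and HRP (250 mU/mL) in HBSS, with compounds for 15 min, then 250 uM DTT for 30 min, room temperature, dark. Fluorescence 525/598 nm read; normalized to DMSO and 10 uM DA3003; Hill fit.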

Chain of Nuclear receptor subfamily 1 group I member 3 (Homo sapiens) (Q14994 whole entry, looked up): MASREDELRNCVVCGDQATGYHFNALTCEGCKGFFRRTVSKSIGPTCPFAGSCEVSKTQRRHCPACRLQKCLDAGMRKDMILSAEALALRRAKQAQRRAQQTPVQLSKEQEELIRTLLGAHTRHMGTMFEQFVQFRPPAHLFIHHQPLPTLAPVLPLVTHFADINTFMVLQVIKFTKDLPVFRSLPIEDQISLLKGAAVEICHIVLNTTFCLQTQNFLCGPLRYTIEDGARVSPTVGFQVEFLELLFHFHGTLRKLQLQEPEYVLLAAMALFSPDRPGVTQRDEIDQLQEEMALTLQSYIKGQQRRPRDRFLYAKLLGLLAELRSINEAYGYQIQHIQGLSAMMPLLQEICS
Chain of Phospholipid hydroperoxide glutathione peroxidase GPX4 (Homo sapiens) (P36969 whole entry, looked up): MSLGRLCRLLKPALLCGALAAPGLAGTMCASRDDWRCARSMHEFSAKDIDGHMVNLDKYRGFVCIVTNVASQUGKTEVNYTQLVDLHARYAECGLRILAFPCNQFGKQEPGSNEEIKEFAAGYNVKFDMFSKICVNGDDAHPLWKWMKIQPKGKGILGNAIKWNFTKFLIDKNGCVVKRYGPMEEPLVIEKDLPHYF
Chain of Glutathione peroxidase 1 (Homo sapiens) (P07203 whole entry, looked up): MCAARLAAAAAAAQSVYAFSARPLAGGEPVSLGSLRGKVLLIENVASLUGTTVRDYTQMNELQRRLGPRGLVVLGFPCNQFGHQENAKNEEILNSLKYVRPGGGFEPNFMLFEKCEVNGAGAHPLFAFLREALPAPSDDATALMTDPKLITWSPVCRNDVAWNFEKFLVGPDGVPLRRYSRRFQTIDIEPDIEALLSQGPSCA
Chain of Cytochrome P450 2D6 (Homo sapiens) (P10635 whole entry, looked up): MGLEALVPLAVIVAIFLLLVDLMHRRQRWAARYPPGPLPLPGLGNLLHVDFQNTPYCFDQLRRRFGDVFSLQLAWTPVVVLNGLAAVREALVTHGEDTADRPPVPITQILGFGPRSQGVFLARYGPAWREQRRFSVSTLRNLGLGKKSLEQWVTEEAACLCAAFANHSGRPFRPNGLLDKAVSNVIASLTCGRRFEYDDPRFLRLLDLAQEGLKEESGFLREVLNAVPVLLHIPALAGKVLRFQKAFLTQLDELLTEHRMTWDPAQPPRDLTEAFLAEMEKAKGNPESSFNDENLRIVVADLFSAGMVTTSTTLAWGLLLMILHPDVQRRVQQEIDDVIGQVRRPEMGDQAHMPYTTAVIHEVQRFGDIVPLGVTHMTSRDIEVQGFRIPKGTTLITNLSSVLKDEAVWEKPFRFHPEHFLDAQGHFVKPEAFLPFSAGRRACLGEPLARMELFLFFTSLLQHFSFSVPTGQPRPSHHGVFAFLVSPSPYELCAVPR
Chain of Calcium and integrin-binding protein 1 (Homo sapiens) (Q99828 whole entry, looked up): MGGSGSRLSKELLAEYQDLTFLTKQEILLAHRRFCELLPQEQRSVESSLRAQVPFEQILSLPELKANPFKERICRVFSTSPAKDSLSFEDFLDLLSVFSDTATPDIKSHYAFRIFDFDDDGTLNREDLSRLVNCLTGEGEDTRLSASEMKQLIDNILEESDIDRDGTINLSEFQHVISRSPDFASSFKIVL
Chain of Cytochrome P450 2C9 (Homo sapiens) (P11712 whole entry, looked up): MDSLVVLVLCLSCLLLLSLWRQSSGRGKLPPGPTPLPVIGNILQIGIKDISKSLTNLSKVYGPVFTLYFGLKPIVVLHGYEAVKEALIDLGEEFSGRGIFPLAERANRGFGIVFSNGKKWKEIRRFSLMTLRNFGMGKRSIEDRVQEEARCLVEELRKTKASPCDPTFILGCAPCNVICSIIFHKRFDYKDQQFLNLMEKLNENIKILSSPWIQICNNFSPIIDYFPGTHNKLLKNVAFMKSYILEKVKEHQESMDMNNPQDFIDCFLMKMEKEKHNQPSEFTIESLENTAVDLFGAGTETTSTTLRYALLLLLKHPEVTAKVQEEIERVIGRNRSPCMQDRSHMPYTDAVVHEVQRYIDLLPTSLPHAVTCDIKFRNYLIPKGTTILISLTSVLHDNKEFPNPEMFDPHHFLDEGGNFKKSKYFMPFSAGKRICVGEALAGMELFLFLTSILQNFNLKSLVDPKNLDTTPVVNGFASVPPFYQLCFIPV

CC(C)=CCC(O)/C(C)=C/CO[C@@H]1O[C@H](CO)[C@@H](O)[C@H](O)[C@H]1O (some centres not stated)
inactive: Potency [1] | Potency (CRL-7250)

N#Cc1ccc(COC[C@H]2O[C@@H](n3c(NCc4ccc(Cl)c(Cl)c4)nc4c(N)ncnc43)[C@H](O)[C@@H]2O)cc1
inactive: Potency [2] | Potency (CRL-7250)

COCCCc1sc(-c2ccccc2)nc1C(=O)Nc1ccccc1-c1nc2cc(CN3CCCC3)cnc2s1
inactive: Potency [2] | Potency [3] | Potency (CRL-7250)

CCCCOc1nc(N)c2c(n1)N(Cc1cccc(CN3CCCC3)c1)CC(=O)N2
inactive: Potency [2] | Potency (CRL-7250)

COCCOc1ccc(N2CCN(CCn3ncc4c3nc(N)n3nc(-c5ccco5)nc43)CC2)cc1
-15.3%: activity change, negative = inhibition [3]
inactive: Potency [2] | Potency (CRL-7250)

C[C@@H](CN1CCC(n2c(=O)[nH]c3cc(Br)ccc32)CC1)NC(=O)[C@@H]1C[C@H]1c1ccccc1
active: Potency [4] 20.6 µM | Potency [8] 13.5 µM
inactive: Potency [5] | Potency [6] | Potency [7] | Potency [9] | Potency [10] | outcome [11] | Potency [12] | Potency [13] | Potency (C33A) | Potency (CAOV3) | Potency (CASKI) | Potency (Es-2) | Potency (HeLa) | Potency (Hek293T) | Potency (JEG-3) | Potency (OV90) | Potency (PA-1) | Potency (Tov-21-G) | Potency (Tov112D)

O=C(NCCN1CCC2(CC1)C(=O)NCN2c1cccc(F)c1)c1ccc2ccccc2c1
active: Potency [8] 2.68 µM | Potency [14] 12 µM | Potency [15] 9.16 µM | Potency [16] 9.16 µM
inactive: Potency [5] | Potency [6] | Potency [7] | Potency [9] | Potency [10] | outcome [11] | Potency [12] | Potency [13] | Potency [17] | Potency (C33A) | Potency (CAOV3) | Potency (CASKI) | Potency (Es-2) | Potency (HeLa) | Potency (Hek293T) | Potency (JEG-3) | Potency (OV90) | Potency (PA-1) | Potency (Tov-21-G) | Potency (Tov112D)

CC(C)N(C[C@H]1O[C@@H](n2cnc3c(N)ncnc32)[C@H](O)[C@@H]1O)C1CC(CCc2nc3ccc(C(C)(C)C)cc3[nH]2)C1 (some centres not stated)
inactive: Potency [2] | Potency [3] | Potency (CRL-7250)

COc1ccc(-c2cnc3c(-c4cccc5ncccc45)cnn3c2)cc1
inactive: Potency [2] | Potency (CRL-7250)

N#Cc1cccc(-c2c[nH]c3ncnc(N4CCOCC4)c23)c1
inactive: Potency [2] | Potency [3] | Potency (CRL-7250)

CC(=O)C1=C(O)C=C2Oc3c(C(C)=O)c(O)c(C)c(O)c3[C@]2(C)C1=O
inactive: Potency [1] | Potency (CRL-7250)

C=C1C(=O)OC(CCCCCCCC)C1C(=O)O (configuration not stated)
inactive: Potency [2] | Potency (CRL-7250)

C=C1C[C@@]2(O)O[C@@]3(C[C@H]2C(C)C)[C@@H](C)CC[C@@H]13
inactive: Potency [2] | Potency [3] | Potency (CRL-7250)

CC(=O)O[C@@H]1C[C@@H](C)[C@](O)(CCC2=CC(=O)OC2)[C@@]2(C)CCCC(C)(C)C12 (some centres not stated)
inactive: Potency [1] | Potency (CRL-7250)

Cc1cccc(Oc2cnc(=O)[nH]c2)c1
-20%: activity change, negative = inhibition [3]
inactive: Potency [2] | Potency (CRL-7250)
